Screening data deposited in PubChem by National Center for Advancing Translational Sciences (NCATS).
Epigenetic reg = regulators of epigenetic silencing causing reporter derepression in mouse cells | actives 0.2% (n = 280,000) | AID 1865 | Potency, µM (highest dose often 53.9 µM), for the others: at the top dose GFP activation, usual class: activators | murine LDR cells, GFP reporter derepression, 30 h; active = well fitted activation curve with a large enough effect; inconclusive = small, poorly fitted or top-dose-only effect; also: potency is read from the fitted curve at half-maximal effect; % of control where 0% means no effect; nearly all actives have a fitted effect of over 60% in size
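Reporter derepression read as number of fluorescent GFP-positive objects, 20-120 um in size, counted by laser-scanning cytometer. Mouse LDR line with an epigenetically silenced CMV-GFP locus; compound incubation 30 h, 37 C.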
Menin-MLL FL inh = menin-MLL binding inhibition, fluorescein peptide. Fluorescence polarization, fluorescein-MLL peptide displacement from menin. FP activity change, % at 61.4 µM. 290,000 tested, under 10 active; active = well fitted curve in the direction sought with a large enough effect in the polarisation, not every such curve was filed as active; inconclusive = small, poorly fitted or top-dose-only effect, or effect the other way, or a change in a side signal; inactive = no such curve, though single readings can be large or run the other way; the % refers to the polarisation; also: % of control where 0% means no effect
Menin-MLL TR inh = menin-MLL binding inhibition, Texas Red mutant peptide; Menin + Texas Red MLL mutant peptide, fluorescence polarization; O00255; AID 1768; actives 0.23% (n = 270,000); Potency, µM (series often up to 61.6 µM), for the others: at the highest dose FP activity change, negative = inhibition, most hits filed as inhibitors; active = well fitted inhibition curve with a large enough effect in the polarisation, with a control signal flat, not every such curve was filed as active; inconclusive = small, poorly fitted or top-dose-only effect, or effect the other way, or a change in a side signal; inactive = no such curve, though single readings can be large or run the other way; the % refers to the polarisation; also: potency is read from the fitted curve at half-maximal effect; % of control where 0% means no effect
ClpP mod = qHTS Assay for Activators of ClpP; actives 1.9% (n = 340,000); AID 651965, 2013; purified B. subtilis ClpP, FRET peptide cleavage, 20 min; Potency, µM (series often up to 57.5 µM), inactives show top-dose activity change, negative = active; active = well fitted falling curve with a large enough effect; inconclusive = small, poorly fitted or top-dose-only effect; inactive = no such curve, though single readings can be large or run the other way; also: potency is read from the fitted curve at half-maximal effect; the source files actives as falling curves though it sought activators and does not explain the sign; nearly all actives have a fitted effect of over 65% in size
Target sequence (P80244 whole entry, looked up): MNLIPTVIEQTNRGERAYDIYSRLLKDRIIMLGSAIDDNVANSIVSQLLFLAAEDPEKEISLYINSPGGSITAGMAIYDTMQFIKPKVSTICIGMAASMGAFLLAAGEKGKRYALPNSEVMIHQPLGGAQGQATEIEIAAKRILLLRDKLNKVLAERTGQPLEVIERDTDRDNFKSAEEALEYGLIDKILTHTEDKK
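ClpP 10 microg/mL final, pH 8 Tris/KCl buffer with BSA, glycerol, Tween-20; compound pinned in; FRET-FV substrate; RT 20 min; Ex320/Em430; ΔFRET vs ADEP 5.8 microM, DMSO, no enzyme.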
CXXC DNA block = blocks binding of human MLL CXXC domain to DNA. Q03164. Potency, µM (highest dose often 115 µM), inactives show top-dose activity change, negative = inhibition, actives largely listed as inhibitors. actives 0.037% (n = 290,000). MLL-CXXC / FITC-HOXA9 DNA fluorescence polarization; active = well fitted inhibition curve with a large enough effect in the polarisation, with a control signal flat, not every such curve was filed as active; inconclusive = small, poorly fitted or top-dose-only effect, or effect the other way, or a change in a side signal; inactive = no such curve, though single readings can be large or run the other way; the % refers to the polarisation; also: potency is read from the fitted curve at half-maximal effect
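Purified MLL-CXXC (added from a 7 uM solution) was preincubated 5 min at ambient with pinned compounds in 50 mM Tris-HCl pH 7.5, 50 mM NaCl, 1 mM DTT, 0.05% BSA. Fluorescein-labeled HOX-A9 DNA (50 nM solution) followed, 30 min, then polarization read.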
PINK1 modulator = PINK1 expression modulation. PINK1 immunofluorescence, high-content cytometry, 24 h. Potency, µM (highest dose often 76.6 µM), without a hit: top-dose activation (PINK1 increase), usual class: activators. actives 0.2% (n = 410,000); active = well fitted activation curve with a large enough effect; inconclusive = small, poorly fitted or top-dose-only effect; cell line not stated here; also: potency is read from the fitted curve at half-maximal effect; % of control where 0% means no effect; nearly all actives have a fitted effect of over 65% in size
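Cells are seeded, rested 12 hours, then given compound at five concentrations or DMSO for 24 hours. After fixation, blocking and antibody staining, PINK1 amount and mitochondrial localization are scored; CCCP serves as control.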
The depositor's hits bear a star; ? = inconclusive; · = not tested or not shown; ! = not active in a repeat; [ ] = dose if it differs, or a comment. The list is not random: actives were taken first. Their share in the collection is about 1.9%.

SMILES	Epigenetic reg	Menin-MLL FL inh	Menin-MLL TR inh	ClpP mod	CXXC DNA block	PINK1 modulator
ClCCN(CCCl)c1ccc(C=NNc2ncccn2)cc1	·	·	·	·	·	0%
CCCCN1C(=N)C(CC)(CC)C(=O)NC1=O	0%	-1	-11%	-1%	-3%	0%
COC(=O)Cn1cc(/C=C2\C(=O)NC(=O)N(c3ccc(OC)cc3)C2=O)c2ccccc21	·	?	-28%	·	?	35µM*
COc1ccccc1CNCC(=O)Nc1cc(S(=O)(=O)N2CCCCC2)ccc1C	·	·	·	8.9µM*	·	-1%
O=C(c1ccc2nc3ccc(Cl)cc3c(=O)n2c1)N1CCC2(CC1)OCCO2	·	·	·	14µM*	·	-2%[38.3 µM]
C#CC1(O)CCC2C3CCC4=CC(=O)CCC4=C3C=CC21C (centres undefined)	·	·	·	28µM*	·	-5%
CCc1nc2ccc(Br)cc2c(=O)n1-c1ccccc1C(F)(F)F	·	·	·	-1%	·	5%
Cc1ccc(NC(=O)c2cn(CCC#N)nc2-c2ccc3c(c2)OCCO3)c([N+](=O)[O-])c1	-1%	-1	22%	28µM*	10%	-3%
CCCCn1c(N)c(C(=O)OCCOC)c2nc3ccccc3nc21	1%	0	·	·	0%	0%
CC(C)[C@@]1(NC(=O)[C@@H]2C[C@@H]3c4cccc5[nH]cc(c45)C[C@H]3N(C)C2)O[C@@]2(O)C3CCCN3C(=O)[C@H](Cc3ccccc3)N2C1=O (some centres undefined)	2%	2	-6%	·	27%	·
COc1ccc(C(CC(=O)N2CCC3(CC2)OCCO3)NS(=O)(=O)c2ccc(F)cc2)cc1 (centres undefined)	1%	-2	0%	22µM*	-4%	2%
C[C@]12O[C@H](C[C@]1(O)CO)n1c3ccccc3c3c4c(c5c6ccccc6n2c5c31)CNC4=O	·	3	?	·	-4%	·
CC(C)[C@@]1(NC(=O)[C@@H]2C[C@@H]3c4cccc5[nH]cc(c45)C[C@H]3N(C)C2)O[C@@]2(O)[C@@H]3CCCN3C(=O)[C@H](Cc3ccccc3)N2C1=O	22µM*!	?	10%	0%	7%	1%
COc1ccc(N2C(=O)NC(=O)/C(=C\c3cn(C)c4ccccc34)C2=O)cc1	·	?	?	2%	?	29%
COCCCNC(=O)c1c(NC(=O)c2ccccc2)n(Cc2ccccc2)c2nc3ccccc3nc12	·	·	·	32µM*	·	10%
CCCCNC(=O)c1c(N)n(Cc2ccc3c(c2)OCO3)c2nc3ccccc3nc12	?	2	36%	10µM*	-16%	3%[38.3 µM]
CC(C)OCCCNC(=O)c1c(N)n(CC2CCCO2)c2nc3ccccc3nc12 (centres undefined)	-20%	9	-6%	14µM*	-4%	-2%[38.3 µM]
CCC1(CC)C(=N)N(C)C(=O)NC1=O	0%	0	-15%	16µM*	1%	-2%
O=C(O)c1cccc2c1NC(C(=O)O)C1CC(Sc3ccccc3[N+](=O)[O-])C(Cl)C21 (centres undefined)	0%	-12	22µM*	-25%	8%	2%
CN(C)c1ccc(/C=C/c2cc[n+](C)c3ccccc23)cc1	-1%	?	?	1%	?	25µM*
COc1ccc(C2C=C(c3ccccc3)Nc3nc(NC(=O)/C=C/c4ccccc4Cl)nn32)cc1 (centres undefined)	7%	·	·	3%	·	?
Cc1ccsc1-c1nc(CSCC(=O)N2CCC3(CC2)OCCO3)c(C)o1	0%	2	?	32µM*	-4%	-1%
Cc1ccc(N/N=C/C=C/c2ccco2)cc1	·	·	·	13µM*	·	6%
CCOC(=O)c1ccc(N2CCN(c3ccccc3F)CC2)c(NC(=O)Nc2ccc(Cl)c(Cl)c2)c1	2%	·	·	?	·	1%
CCOC(=O)CC(SP1(=S)OCC2(CCCCC2)CO1)C(=O)OCC (centres undefined)	·	·	·	28µM*	·	0%
SMILES	Epigenetic reg	Menin-MLL FL inh	Menin-MLL TR inh	ClpP mod	CXXC DNA block	PINK1 modulator
COc1ccccc1C(=O)Nc1ccc2nc(SCC(=O)N3CCCc4ccccc43)sc2c1	5%	·	·	10µM*	·	-1%
O=c1c2ccccc2nc(N2CCCC2)n1-c1ccc(Cl)cc1	-1%	6	?	22µM*	-10%	67%[38.3 µM]
CC1(C)C(C(=O)O)N2C(=O)CC2S1(=O)=O (centres undefined)	-8%	-3	?	·	·	·
Cc1ccc(S(=O)(=O)N2CCCCC2)cc1NC(=O)CN1CC=C(c2ccccc2)CC1	-2%	·	2%	-10%	7%	-1%
CN(C)C(=O)Oc1ccc(-c2cn3cc(Cl)ccc3n2)cc1	1%	0	11%	?	2%	1%
CCCCCn1c(N)c(C(=O)NCc2cccs2)c2nc3ccccc3nc21	7%	1	35%	28µM*	-5%	5%[38.3 µM]
Nc1ccc2c(c1)Cc1ccccc1-2	-2%	·	2%	11µM*	3%	6%
O=C1NC(=O)N(c2ccccc2)C(=O)/C1=C\c1ccc2c3c(cccc13)CC2	1%	6	19%	·	?	·
CCn1c(P(C)(=O)O)nc2cc(NC(=O)c3ccccc3F)ccc21	3%	1	-2%	·	-6%	1%
COc1ccc(-c2coc3c(C(=O)Nc4cc(OC)c(OC)c(OC)c4)cccc23)c(C)c1	·	·	·	?	·	5%
CCCc1nc2ccc(Br)cc2c(=O)n1-c1ccc([N+](=O)[O-])c(C(F)(F)F)c1	-1%	5	?	-1%	-5%	14µM*
